From PubChem BioAssay AID560 (The Scripps Research Institute Molecular Screening Center, 2006) come the findings set out here.

About 980 (1.5%) of roughly 65,000 compounds were called active. The entries come from a sample that favours actives as a whole. Values without a mark were called inactive.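 How the source made its calls: active means activation above the mean of all tested compounds plus 3 SD (cut at about 49% in these data); inactive means the rest.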

The target of the test is Nuclear receptor ROR-alpha (Homo sapiens) (UniProt P35398). The test can be described thus: RORA ligand-binding domain transcriptional activation – cell-based, luminescence, primary screen (AID 560).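 Further: 0% = DMSO-treated RORA cells and 100% = added signal equal to DMSO minus mock-transfected cells.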 The note with it: CHO-K1 Gal4-RORA LBD luciferase reporter, at 10 µM, active compounds read high, percent increase over mock-subtracted basal signal.
Sequence of Nuclear receptor ROR-alpha (Homo sapiens) (P35398 whole entry, looked up, the tested form may be a part): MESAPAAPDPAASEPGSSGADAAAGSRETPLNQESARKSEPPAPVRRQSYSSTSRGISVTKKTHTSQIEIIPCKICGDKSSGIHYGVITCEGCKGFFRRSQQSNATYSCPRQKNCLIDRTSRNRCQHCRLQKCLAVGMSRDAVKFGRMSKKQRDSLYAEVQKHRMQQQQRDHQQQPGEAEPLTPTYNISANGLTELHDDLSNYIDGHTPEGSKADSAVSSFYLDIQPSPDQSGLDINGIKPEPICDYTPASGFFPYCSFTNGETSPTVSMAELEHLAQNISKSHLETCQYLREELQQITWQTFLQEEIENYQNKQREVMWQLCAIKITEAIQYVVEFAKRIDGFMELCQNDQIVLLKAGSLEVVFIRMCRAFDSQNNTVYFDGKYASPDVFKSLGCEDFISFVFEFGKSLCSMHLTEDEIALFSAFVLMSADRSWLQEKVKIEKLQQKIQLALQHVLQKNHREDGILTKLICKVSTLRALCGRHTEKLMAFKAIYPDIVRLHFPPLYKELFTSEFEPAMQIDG
Turning to `COc1cc(-c2nc(-c3ccncc3)no2)cc(OC)c1OC`, the activation was 5.3%.
Take `CCOC(=O)c1c(C)[nH]c(C(=O)COc2ccc3c(c2)OCO3)c1C`: the activation is 28.3%.
With `O=C(CCCn1c(SCC(=O)c2ccc(F)cc2)nc2ccccc2c1=O)NCc1ccco1` the figure was 40.5%.
On to `CC(=O)c1nc(N2C(=O)C3CC=C(C)CC3C2=O)sc1C` (stereo unspecified), for which the activation was 1.8%.
As for `CCS(=O)(=O)n1nc(-c2ccccc2)nc1SCc1ccccc1`, the figure is 32.6%.
As for `C#CC(C)(C)NC(=O)CSc1nc2c(c(=O)n(C)c(=O)n2C)n1CCCC`, the figure is 5%; as for `Cc1ccc(C)c(NC(=O)C2CCCN2C(=O)OC(C)(C)C)c1` (stereo unspecified), -9%.
With `O=C(Nc1ccc(Cl)cc1)c1ccsn1` the figure was 59.5% (active).
Turning to `Cc1ccc(OCC(=O)Nc2ccc(-c3nnc(-c4ccco4)o3)cc2)cc1`, the activation was 20.8%.
As for `CC(=O)N1CSCC1C(=O)O` (stereo unspecified), the figure is 15.8%; as for `CCOC(=O)c1cnc(SCC(=O)NCc2ccco2)nc1N`, -10.7%.
For the compound `O=C(C1CCC1)N1CCc2cc(S(=O)(=O)NCc3cccnc3)ccc21`, the activation was 16.4%.
`Cn1c(=NC(=O)c2ccco2)sc2cccc(F)c21`: the activation was 61.5% (active).
As for `O=C(Nc1ccc(Cl)cn1)Nc1cccs1`, the figure is 42.6%; as for `COc1ccc(CCNC(=O)CN2CCC(n3nnc4cc(F)ccc43)CC2)cc1OC`, -11.2%; as for `CC(=O)Oc1ccc(C(=O)Nc2nccs2)cc1`, 61% (active).
For the compound `CC(C)c1ccc(NC(=O)NC2CCCCC2)cc1`, the activation was 85.1% (active).
As for `Cn1c(=O)c(C(=O)Nc2ncccn2)c(O)c2ccccc21`, the figure is 61% (active); as for `CCOc1ccc(Nc2oc(Cc3ccccc3)nc2C#N)cc1`, 25.8%; as for `O=C(CS(=O)(=O)Cc1ccccc1)NCC1CCCO1` (stereo unspecified), 11.4%.
As for `CC(=O)Nc1ccc(NS(=O)(=O)c2cc(C)sc2C)cc1`, the figure is -3%; as for `CCOC(=O)c1c(NC(=O)c2ccc(Br)o2)sc2c1CCCC2`, 10.7%; as for `N#Cc1nc(COc2ccc(-c3ccccc3)cc2)oc1NCc1cccnc1`, -0.3%.
On to `Cc1cccc(NC(=O)COc2ccccc2C)n1`, for which the activation was -18.4%.
With `COc1cccc(OCC(=O)Nc2ccccc2C(N)=O)c1` the figure was 1.9%; with `Cc1cccc(NC(=O)c2ccc3ccccc3n2)n1`, 83% (active); with `COC(=O)c1cc(C(=O)OC)cc(N2C(=O)CC(N3CCN(c4ccccc4)CC3)C2=O)c1` (stereo unspecified), 15.5%.
With `O=C(CSc1nnc(-c2cnccn2)n1Cc1ccco1)c1ccc(Cl)c(Cl)c1` the figure was 1.4%.
Take `Brc1ccc(Nc2c3c(nc4ncnn24)CCC3)cc1`: the activation is -16.4%.
As for `Cc1ccnc(NC(=O)c2ccc(NC(=O)c3ccco3)cc2)c1`, the figure is 29.2%; as for `CCCn1c(=O)c(-c2ccccc2)c(O)c2ccccc21`, 5.6%; as for `C=C(C)CSc1nc(N)c2c3c(sc2n1)CCC3`, 56.2% (active).
As for `CC(NC(=O)COc1ccccc1)C(=O)NC1=NCCS1` (stereo unspecified), the figure is -14.4%; as for `CCCCSc1nnc(-c2ccc(C)cc2)o1`, 23.4%.
Consider `O=C(Nc1cccc(-c2nnc(-c3ccccc3)o2)c1)C1CCCO1` (stereo unspecified), for which the activation is 61.1% (active).
For `O=C(NC1=NCCS1)c1ccc(Cl)s1`, the activation was 80.1% (active).
As for `COc1ccc(-c2nc(SCC(=O)N3CCOCC3)n[nH]2)cc1`, the figure is 8.1%; as for `COC(=O)Cc1cc(=O)n(-c2nc3ccccc3s2)[nH]1`, -10.3%; as for `CCOC(=O)NCc1ccc2c(c1)OCO2`, -14.5%.
With `CC(C)NS(=O)(=O)c1ccc(NC(=O)c2cccnc2)cc1` the figure was 25.4%; with `Cn1c(COc2ccc(Cl)cc2)nc2ccccc2c1=O`, 7.3%; with `CC(C)c1nc2oc3c(N4CCN(C)CC4)ncnc3c2c2c1CCC2`, 13.9%.
As for `O=C(O)C1OC(C(=O)O)C2C1C(F)(F)C2(F)F` (stereo unspecified), the activation was -1.8%.
Consider `Nc1ccc(-c2nnc(-c3ccc(-c4ccccc4)cc3)o2)cc1`, for which the activation was 60.7% (active).
`CC(=O)OC(C(=O)NC1CCCCC1)c1ccccc1` (stereo unspecified): the activation is -15.4%.
As for `COC(=O)c1ccc(NC(=O)c2ccco2)cc1`, the figure is 77.4% (active).
With `Cn1cccc1C(=O)Nc1nccs1` the figure was 12.1%; with `COc1cc(C(=O)Nc2nccs2)cc(OC)c1OC`, -15.9%.
With `O=C(C1CCN(S(=O)(=O)Cc2ccccc2)CC1)N1CCCc2ccccc21` the figure was 12.2%; with `COc1cc(C2C(C#N)=C(N)Oc3n[nH]c(-c4ccccn4)c32)cc(OC)c1OC` (stereo unspecified), 7.4%; with `O=C(Cc1nn[nH]n1)NCCC1=CCCCC1`, -13.7%.
On to `O=C(Nc1ccccc1F)c1cc(S(=O)(=O)N2CCCCC2)cs1`, for which the activation was 0.6%.
With `CC(=O)CSc1nnc(CSc2ncccn2)n1C1CCCCC1` the figure was -9.7%; with `Oc1ccc2nc(Cc3ccccc3)[nH]c2c1`, 2.5%.
Consider `COc1ccc(CC(=O)Nc2ccc(-c3nnc(-c4ccccc4)o3)cc2)cc1`, for which the activation is 8.7%.
As for `O=C(NCCN1CCOCC1)[C@H](Cc1ccccc1)N1C(=O)c2ccccc2C1=O`, the figure is 3.1%.
With `Cc1cccc(NC(=O)c2ccccc2NC(=O)C(C)(C)C)n1` the figure was 17.7%.
As for `O=C(Nc1ccc(Cl)cn1)c1cnn2cccnc12`, the figure is 62% (active); as for `O=C(CCn1c(=O)oc2ccccc21)Nc1ccon1`, 8.2%.
For the compound `O=C(NCCCNC(=O)NC1CCCCC1)NC1CCCCC1`, the activation was -10.6%.
On to `O=C(COc1ccccc1)N1CCc2ccccc2C1`, for which the activation was 18.5%.
In the case of `O=C(c1ccco1)N(Cc1nc2ccccc2c(=O)[nH]1)C1CCCC1`, the activation was -21.9%.
On to `CN(C)c1ccc(CNC23CN4CN(CN(C4)C2)C3)cc1`, for which the activation was -19.1%.
With `O=C1C(C=NCC2CCCO2)=C(O)c2ccccc21` (stereo unspecified) the figure was 48.7% (active); with `COCCn1nnnc1CN1CCC(NC(=O)Nc2cccc(OC)c2)CC1`, -9%; with `CC1CCN(c2oc(-c3ccccc3F)nc2C#N)CC1`, 29%.
For the compound `COc1ccc(N2CCN(C(=O)CSc3ncnc4c3cnn4-c3ccc(OC)cc3)CC2)cc1`, the activation is -12.8%.
As to `CCC(CC)c1nnc(NS(=O)(=O)Cc2ccccc2)s1`, the activation is -5.9%.
As for `Cn1c(SCc2nc3ccccc3s2)nnc1-c1ccc2c(c1)OCO2`, the figure is 37.8%.
Regarding `CC(=NCC1CCCO1)c1c(O)[nH]c(=O)[nH]c1=O` (stereo unspecified), the activation is 2.9%.
`O=C(CN1CCN(c2ccccn2)CC1)NCc1cccs1`: the activation is 1.8%.
Consider `COc1ccc(C)c2sc(=NC(=O)c3ccc(C#N)cc3)n(C)c12`, for which the activation is 84.6% (active).
Turning to `Cc1cc(NC(=O)c2cnn3cccnc23)n(-c2ccccc2)n1`, the activation was 10%.
As for `CCN(CC)C(=O)CSc1nnc(-c2cnccn2)n1-c1ccc(C)cc1`, the figure is 12%.
As for `COc1ccccc1-c1cc(C(=O)N2CCCCC2)no1`, the activation was 56.5% (active).
As for `O=S(=O)(c1cccs1)N1CCc2ccccc2C1`, the figure is -7.5%.
`COc1ccc(-n2ncc3c(N4CCCc5ccccc54)ncnc32)cc1`: the activation is 50.2% (active).
With `c1ccc2c(NCC3CCCO3)nc(-c3ccncc3)nc2c1` (stereo unspecified) the figure was -11.3%.
For the compound `COc1cccc(C(=O)c2cc3ccc(O)cc3oc2=O)c1`, the activation is 0.2%.
With `CC(=O)Nc1cccc(NC(=O)c2c(-c3ccccc3)noc2C)c1`, the activation is -6.7%.
Consider `Cc1ccc(-n2c(SCC(=O)Nc3ccc4c(c3)OCO4)nnc2-c2ccoc2C)cc1`, for which the activation is -1.7%.
As for `Cc1ccc(C(=O)NC2CCN(C(=O)N3CCOCC3)CC2)cc1`, the figure is -4.3%; as for `O=C(CSc1nc2ccccc2[nH]1)c1cccs1`, 56.5% (active); as for `COC(=O)C(C)Sc1ccc2nnc(-c3cccc(F)c3)n2n1` (stereo unspecified), -8%.
With `Cc1cc(NC(=O)c2cc(-c3cccs3)on2)nn1Cc1ccc(Cl)cc1` the figure was 27.5%; with `O=C(Nc1ncccn1)c1cccs1`, -6.7%; with `CC(=O)N1CC2(C)CN(C(C)=O)CC(C)(C1)C2=O`, -2%.
Regarding `Cc1nnc(SCC(=O)Nn2cnnc2)s1`, the activation was 2.5%.
Take `CCc1c(C)sc(NC(=O)OC)c1C(=O)N1CCOCC1`: the activation was -6.7%.
Turning to `COCCNC(=O)CN1C(=O)CSc2ncccc21`, the activation was 18.9%.
As to `Cn1c(SCc2c(F)cccc2Cl)nnc1-c1cnccn1`, the activation was 62.8% (active).
Regarding `CC(=O)N1CCN(c2ccc(NCc3ccc(C(C)C)cc3)cc2)CC1`, the activation is -17.3%.
As for `O=C(Cn1cc2c(n1)CCCCC2)NCCN1CCOCC1`, the figure is -13.6%; as for `Cc1cc2nc(-c3ccc(NC(=O)c4cccnc4)cc3)oc2cc1C`, 71.6% (active); as for `COc1ccc2oc(=O)c(C(=O)N3CCCc4ccccc43)cc2c1`, -10.5%.
As for `O=C(Nc1nnc(CCc2ccccc2)s1)C1CCCO1` (stereo unspecified), the figure is 0.2%.
Turning to `c1ccc(Nc2nc(-c3ccncc3)cs2)nc1`, the activation is 50.9% (active).
On to `CCn1c(SCCC(C)C)nnc1-c1c[nH]c2ccccc12`, for which the activation is 8.7%.
Turning to `O=C(C1CCCO1)N1CCC(c2nc3ccccc3[nH]2)CC1` (stereo unspecified), the activation is -13.4%.
With `Cc1cc(C(=O)OCC(=O)NCc2ccco2)c(C)n1-c1ccccc1` the figure was 61.4% (active); with `Cn1c(=NC(=O)C2CC2)sc2cc(F)cc(F)c21`, 27.7%; with `CCn1c(CSc2ncccn2)nnc1SCC(=O)N1c2ccccc2CC1C` (stereo unspecified), -7.8%.
With `COc1ccc(-c2nc(-c3ccccc3)no2)c(OC)c1` the figure was -78.4%.
`C=CCOC(=O)C1=C(C)OC(N)=C(C#N)C1c1ccc(F)cc1` (stereo unspecified): the activation is -35.4%.
As for `COc1ccc(-n2ncc3c(N4CCc5ccccc54)ncnc32)cc1`, the figure is 50.3% (active).
With `C=C(C)Cn1c(SCC(=O)NCc2ccco2)nc2sc3c(c2c1=O)CCC3` the figure was -4%.
